This is a sample that favours compounds with a hit; in the whole collection about 2.1% have one here.
YB-1 expr inh – YB-1 expression inhibition; U2OS, qRT-PCR YB-1 vs CDIP delta delta Cp, 16 h; stronger effect = higher value; zero = DMSO, each unit about twofold; delta delta Cp (YB-1 minus CDIP) (concentration not given with the values); hit rate 0.37% among 30,000; AID 434959;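 active = delta delta Cp rounded down to an integer at or above 3, about 3 SD of DMSO wells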;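 also: higher means less YB-1 transcript or more CDIP transcript relative to DMSO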
ROS inducer – raises reactive oxygen species in U2OS cancer cells | U2OS ROS induction, H2DCF-DA fluorescence | ROS induction (% of piperlongumine), % at 10 µM | hit rate 2% among 46,000; in the data active = ROS induction above about 79%, passing the limit was not always enough;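 also: 0% = DMSO vehicle median and 100% = reference compound median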
PD-1 reversal – activators reversing PD-1 mediated T-cell inhibition; activation, % (no concentration beside the values); primary human CD4 T cells, PD-L1 beads, CellTiter-Glo 96 h; 29,000 tested, under 10 active; call rule not given here;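 also: 0% = median vehicle wells and 100% = positive control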
Starred values were filed as active, the others as inactive.

`C[C@@H]1CN([C@H](C)CO)C(=O)c2cccc(NS(=O)(=O)c3ccc(F)cc3)c2O[C@H]1CN(C)S(=O)(=O)c1ccc(F)cc1` gave YB-1 expr inh 0.17, ROS inducer 5 and PD-1 reversal 2.
O=C1O[C@@H](c2ccccc2)[C@@H](c2ccccc2)N2[C@@H](c3ccccc3OCCO)[C@]3(C(=O)Nc4ccccc43)[C@@H](C(=O)O)[C@H]12 was read as YB-1 expr inh -0.033 and ROS inducer 6.
`COC(=O)c1c(N)n(CCc2ccccc2)c2nc3ccccc3nc12` gave YB-1 expr inh -0.093, ROS inducer 55 and PD-1 reversal -1.
For COc1ccc(CN(C)C[C@@H]2Oc3ccc(NC(=O)Cc4cn(C)c5ccccc45)cc3C(=O)N([C@@H](C)CO)C[C@H]2C)cc1 the results were YB-1 expr inh 0.13, ROS inducer 32 and PD-1 reversal -1.
CCc1cc(C(c2ccc(Cl)cc2)N2CCN(CCO)CC2)c(NC(=O)c2ccccc2)s1 (centres undefined) was read as YB-1 expr inh -0.18, ROS inducer 89* and PD-1 reversal -6.
`C[C@@H]1CN([C@H](C)CO)C(=O)Cc2cc(NC(=O)Cc3cn(C)c4ccccc34)ccc2O[C@H]1CN(C)S(=O)(=O)c1ccc(F)cc1` gave YB-1 expr inh 0.084, ROS inducer 23 and PD-1 reversal 1.
For C=C(C)C(=O)Nc1ccc(O)c(-c2nc3ccccc3[nH]2)c1 the results were YB-1 expr inh -0.15, ROS inducer 22 and PD-1 reversal -2.
Screening Cc1cc(C)c2c(n1)sc1c(=O)n(NC(=O)Nc3ccccc3)c(C)nc12 returned ROS inducer 12 and PD-1 reversal 0.
For C[C@H]1CN([C@@H](C)CO)C(=O)Cc2cc(NC(=O)c3ccncc3)ccc2O[C@H]1CN(C)Cc1ccc(-c2ccccc2)cc1 the results were YB-1 expr inh 0.33 and ROS inducer 15.
C[C@@H]1CN([C@@H](C)CO)C(=O)CCCn2nncc2CO[C@H]1CN(C)S(=O)(=O)c1ccc(Oc2ccccc2)nc1 was read as YB-1 expr inh -0.33 and ROS inducer 138*.
Cc1cc(C)c(S(=O)(=O)N(C)CC(=O)Nc2cccc(C)c2C)c(C)c1 was read as ROS inducer -11 and PD-1 reversal -2.
For C[C@@H]1O[C@@H](O[C@H]2[C@H](O[C@H]3CC[C@@]4(C)C(CC[C@]5(C)C4C=C[C@]46OC[C@@]7(CCC(C)(C)C[C@H]74)[C@@H](O)C[C@]65C)[C@]3(C)CO)O[C@H](CO)[C@@H](O)[C@@H]2O[C@@H]2O[C@H](CO)[C@@H](O[C@@H]3O[C@@H](C)[C@H](O)[C@@H](O)[C@H]3O)[C@H](O)[C@H]2O)[C@H](O)[C@H](O)[C@H]1O (some centres undefined) the results were YB-1 expr inh 3.4* and ROS inducer -42.
CC(=O)Nc1cccc(NC(=O)CSc2ccccc2[N+](=O)[O-])c1 was read as ROS inducer 6 and PD-1 reversal 0.
C[C@H]1CN([C@@H](C)CO)C(=O)Cc2cc(NC(=O)CCN3CCOCC3)ccc2O[C@@H]1CN(C)Cc1ccc(Cl)c(Cl)c1 was read as YB-1 expr inh -0.052, ROS inducer 90* and PD-1 reversal 3.
`C=C1C(=O)O[C@H]2[C@H]1[C@@H](OC(=O)/C(C)=C\C)C(OC(C)=O)/C(C(=O)OC)=C\CC[C@@]1(C)O[C@H]21` (some centres undefined) gave YB-1 expr inh 2.2, ROS inducer 98* and PD-1 reversal -13.
O=C(NCCCN1CCOCC1)c1ccc2c(=O)n(CCCN3CCCC3=O)c(=S)[nH]c2c1 was read as ROS inducer 14.
Screening C[C@H](CO)N1C[C@H](C)[C@@H](CN(C)Cc2ccc(C(F)(F)F)cc2)Oc2ccc(NC(=O)Cc3cn(C)c4ccccc34)cc2C1=O returned YB-1 expr inh 0.036, ROS inducer 109* and PD-1 reversal 1.
Screening C[C@H]1CN([C@@H](C)CO)C(=O)Cc2cc(NS(=O)(=O)c3ccc(Cl)cc3)ccc2O[C@H]1CN(C)Cc1ccc(Cl)c(Cl)c1 returned YB-1 expr inh 0.37, ROS inducer 2 and PD-1 reversal 1.
COc1ccc([Si](C)(C)[C@H]2[C@H](CCn3cc(CCO)nn3)O[C@@]3(C(=O)N(Cc4cccc(N5CCC5=O)c4)c4ccccc43)[C@@H]2C)cc1 was read as YB-1 expr inh 0.11 and ROS inducer 109*.
COC(=O)c1ccccc1NC(=O)COc1ccc(C)c(C)c1 was read as ROS inducer 0 and PD-1 reversal -1.
Cc1ccc(-c2cc(C(F)F)n3ncc(C(=O)NCCN4CCOCC4)c3n2)cc1 was read as ROS inducer 27 and PD-1 reversal -6.
Screening O=C(N1CCOCC1)[C@@]1(CCS(=O)(=O)c2ccccc2)N=C(c2ccc(OCCCO)cc2)O[C@H]1c1ccccc1 returned YB-1 expr inh -0.63 and ROS inducer 12.
COc1ccc(S(=O)(=O)Nc2cccc3c2O[C@@H](CN(C)Cc2ccc(-c4ccccc4)cc2)[C@@H](C)CN([C@@H](C)CO)C3=O)cc1 was read as YB-1 expr inh -0.52, ROS inducer 47 and PD-1 reversal 0.
For CCc1cc(=O)oc2cc(C)cc(OCC(=O)C(C)(C)C)c12 the results were ROS inducer 73.
COC(=O)CCCCCCC(=O)N/N=C/c1c(F)c(F)c(F)c(F)c1F was read as YB-1 expr inh 0.03 and ROS inducer 266*.
For Cc1cccc(-c2noc(CN(C(=O)c3ccc([N+](=O)[O-])c(C)c3)C(C)C)n2)c1 the results were ROS inducer 17 and PD-1 reversal -10.
For FC(F)(F)c1ccc(N2CCN(Cc3cn[nH]c3-c3ccccc3)CC2)nc1 the results were ROS inducer -18.
Cc1cc(C(=O)Nc2cccc3c2O[C@H](CN(C)Cc2ccc(-c4ccccc4)cc2)[C@@H](C)CN([C@@H](C)CO)C3=O)n(C)n1 was read as YB-1 expr inh -0.35, ROS inducer 214* and PD-1 reversal 1.
For O=C(Oc1ccc(N(Cc2cccs2)C2=NS(=O)(=O)c3ccccc32)cc1)c1ccccc1 the results were YB-1 expr inh -0.18, ROS inducer 57 and PD-1 reversal 1.
`CCOC(=O)c1cnc2ccc(OCC)cc2c1NC(C)CC` (centres undefined) gave YB-1 expr inh -0.39, ROS inducer 42 and PD-1 reversal -21.
For C[C@@H]1CN([C@H](C)CO)C(=O)c2cccc(NC(=O)Nc3cccc4ccccc34)c2O[C@H]1CN(C)S(=O)(=O)c1ccccc1 the results were YB-1 expr inh -0.098 and ROS inducer 1.
Cc1cc(C)c2c(n1)sc1c(=O)n(Cc3ccccc3Cl)nnc12 was read as ROS inducer 81*.
`COc1ccc(CN(C)C[C@H]2Oc3c(NC(=O)Nc4ccccc4)cccc3C(=O)N([C@@H](C)CO)C[C@H]2C)cc1` gave YB-1 expr inh -0.071 and ROS inducer 4.
CS(=O)(=O)N1CCC(C(=O)N2CCCCC2)CC1 was read as ROS inducer -11.
For Cn1c(-c2nonc2NC(=O)c2ccccc2Br)nc2ccccc21 the results were ROS inducer 102* and PD-1 reversal 0.
C=C(C)C(=O)O[C@H]1[C@H]2C(=C)C(=O)O[C@@H]2C[C@@H](C)[C@@H]2O[C@@H]2C(=O)[C@](C)(O)[C@@H]1OC(=O)C(=C)C was read as YB-1 expr inh -0.54, ROS inducer 29 and PD-1 reversal -10.

Bioassay records (PubChem BioAssay)
